Source: PMC5700166

target: T1, GST-Nv-NF-kB (Ser allele) (Nematostella vectensis, UniProt A7UNT2 2-411); assay: protein-binding microarray (PBM); PBM: ~300 nM protein, 6 mM HEPES pH 7.8, 80 mM KCl, 0.5 mM EDTA, 0.5 mM EGTA, 6% glycerol, 35 ng/ul poly-dIdC, 1% milk, 1 h, room temperature; Ap Aiptasia and Nv Nematostella (sea anemones) / Co Capsaspora / Aq Amphimedon (sponge) / Dm Drosophila / Hu human; RHD is the Rel homology domain; high values mean tight binding; conditions: dsDNA, one strand shown
T1 sequence: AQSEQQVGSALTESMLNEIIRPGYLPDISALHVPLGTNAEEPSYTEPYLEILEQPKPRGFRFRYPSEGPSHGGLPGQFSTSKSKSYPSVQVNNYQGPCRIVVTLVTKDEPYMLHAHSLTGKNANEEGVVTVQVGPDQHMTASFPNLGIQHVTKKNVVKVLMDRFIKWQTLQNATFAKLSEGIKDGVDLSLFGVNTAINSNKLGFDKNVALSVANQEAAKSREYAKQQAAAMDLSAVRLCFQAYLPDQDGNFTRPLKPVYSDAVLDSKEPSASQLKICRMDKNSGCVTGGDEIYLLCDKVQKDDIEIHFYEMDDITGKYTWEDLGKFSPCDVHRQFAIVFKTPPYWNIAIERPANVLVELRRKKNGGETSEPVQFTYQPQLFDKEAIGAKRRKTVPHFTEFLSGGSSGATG

Sequence | binding signal
CCGATTAACATCACACTCCCCCCTGATGTTAATCGGGTCTTGATTCGCTTGACGCTGCTG | 4.56 z-score
CCGATTAACATCAGGACTGCCCCTGATGTTAATCGGGTCTTGATTCGCTTGACGCTGCTG | 1.72 z-score
CCGATTAACATCAAATTCCCTTATGATGTTAATCGGGTCTTGATTCGCTTGACGCTGCTG | 6.07 z-score
CCGATTAACATCAGGGGGTTAAATGATGTTAATCGGGTCTTGATTCGCTTGACGCTGCTG | 4.45 z-score
CCGATTAACATCAGAAACTTCCCTGATGTTAATCGGGTCTTGATTCGCTTGACGCTGCTG | 4.61 z-score
CCGATTAACATCAGGGACTTTAATGATGTTAATCGGGTCTTGATTCGCTTGACGCTGCTG | 6.21 z-score
CCGATTAACATCAGGGGGTTGCATGATGTTAATCGGGTCTTGATTCGCTTGACGCTGCTG | 4.66 z-score
CCGATTAACATCACCCCCCCCCGTGATGTTAATCGGGTCTTGATTCGCTTGACGCTGCTG | 5.34 z-score
CCGATTAACATCAGGGGATATAATGATGTTAATCGGGTCTTGATTCGCTTGACGCTGCTG | 6.48 z-score
CCGATTAACATCAAACAGTCCCCTGATGTTAATCGGGTCTTGATTCGCTTGACGCTGCTG | 4.53 z-score
CCGATTAACATCAGGCCTTCCCCTGATGTTAATCGGGTCTTGATTCGCTTGACGCTGCTG | 5.25 z-score
CCGATTAACATCAGGGGGAACAATGATGTTAATCGGGTCTTGATTCGCTTGACGCTGCTG | 6.27 z-score
CCGATTAACATCAGGGGGGATACTGATGTTAATCGGGTCTTGATTCGCTTGACGCTGCTG | 4.8 z-score
CCGATTAACATCAAACCCCCCCATGATGTTAATCGGGTCTTGATTCGCTTGACGCTGCTG | 4.41 z-score
